High-throughput results deposited in PubChem by National Center for Advancing Translational Sciences (NCATS).
The list is not random: actives were taken first. Their share in the collection is about 1.5%.
rTrxR1 inhibitor: inhibitors of rat thioredoxin reductase 1 | hit rate 1% among 390,000 | recombinant rTrxR1, NADPH fluorescence consumption, selenite substrate | Potency, µM (titrated, usually from 114 µM), without a hit: at the highest dose activity change, negative = inhibition, actives largely listed as inhibitors; note: potency is the fitted concentration of half-maximal effect; nearly all actives have a fitted effect of over 65% in size
Target sequence (O89049 whole entry, looked up): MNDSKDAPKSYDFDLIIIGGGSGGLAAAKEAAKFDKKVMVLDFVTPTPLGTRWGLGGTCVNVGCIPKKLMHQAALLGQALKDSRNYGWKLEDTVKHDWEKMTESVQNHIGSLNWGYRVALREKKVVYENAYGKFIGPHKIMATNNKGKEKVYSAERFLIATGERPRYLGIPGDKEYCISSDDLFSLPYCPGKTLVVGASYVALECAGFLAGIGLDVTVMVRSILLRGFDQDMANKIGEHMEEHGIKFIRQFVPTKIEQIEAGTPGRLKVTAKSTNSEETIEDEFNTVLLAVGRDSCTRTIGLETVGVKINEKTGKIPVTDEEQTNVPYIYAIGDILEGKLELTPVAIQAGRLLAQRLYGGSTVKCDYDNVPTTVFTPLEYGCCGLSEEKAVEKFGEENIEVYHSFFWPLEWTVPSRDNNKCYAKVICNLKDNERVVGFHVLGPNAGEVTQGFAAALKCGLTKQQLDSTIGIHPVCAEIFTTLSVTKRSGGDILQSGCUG
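Rat TrxR1 (90 nM in the dispensed reagent) was pre-reduced with 400 uM NADPH for 5 min at room temperature, then incubated with compound for 15 min. After 400 uM selenite was added, NADPH fluorescence (Ex 340/Em 450 nm) was followed for 8 min.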
Giardia killer: Giardia lamblia killing. Giardia lamblia trophozoite viability. activity change, % at 7.66 µM, hits read low. hit rate 0.15% among 340,000. AID 540267; in the data active = activity change below about -80%; inconclusive = between about -30% and that limit;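 note: parasites exposed to compound for two days anaerobically before the ATP read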
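Killing of trophozoites was scored by loss of ATP luminescence after a 48 hrs anaerobic exposure to compounds at 37 deg C, using 100 cells per well.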
Coupling enz: counter-screen for Giardia aldolase inhibitors: coupling enzyme system | coupling enzyme system counterscreen, AmpLite Red fluorescence | activity change, negative = inhibition, % at 58.2 µM, hits read low | hit rate 0.67% among 290,000; in the data active = activity change below about -30%
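Counterscreen of the coupled detection system alone, without aldolase: glyceraldehyde-3-phosphate coupling enzymes plus AmpLite Red readout. Compounds at 57.5 uM final, 10 min RT preincubation, 20 min RT reaction, fluorescence 525/598 nm.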
PI4K2A inh: inhibitors of human PI4K2A. Q9BTU6. purified PI4K2A, ADP-Glo luminescence, 1 h; stronger effect = lower value. activity change, negative = inhibition, % at 76.9 µM. hit rate 0.13% among 420,000; in the data active = activity change below about -50%; inconclusive = mostly about -30% to -49%;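 note: -100% = wells without enzyme as full effect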
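In this quantitative HTS, ADP production by PI4K2A was quantified luminescently after 1 h at ambient temperature; 100 microM adenosine served as plate-quality control.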
GALK inh: inhibitors of human galactokinase; P51570; hit rate 0.007% among 270,000; Purified GALK, Kinase-Glo residual ATP luminescence; Potency, µM (highest dose often 57.5 µM), for inactives: at the highest dose activity change, negative = inhibition, hits mostly inhibitors; note: potency is the fitted concentration of half-maximal effect
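Human GALK (5 nM) with 35 uM ATP and 100 uM galactose in 20 mM HEPES pH 8.0, 5 mM MgCl2, 60 mM NaCl, 1 mM DTT, 0.01% BSA. After 1 h at room temperature, leftover ATP was read by Kinase-Glo Plus luminescence.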
TrxR1 substrate: is turned over as a substrate by rat TrxR1. O89049. purified TrxR1 substrate turnover, NADPH consumption readout. Potency, µM (titrated, usually from 114 µM), without a hit: at the top dose activity change, negative = substrate turnover. hit rate 0.01% among 390,000; note: potency is the fitted concentration of half-maximal effect; nearly all actives have a fitted effect of over 50% in size
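Rat TrxR1, dispensed at 90 nM, was prereduced with 400 uM NADPH (final) for 5 min at ~22 deg C, then incubated with compound 15 min before 400 uM selenite. A first-read NADPH fluorescence drop versus no-compound background flagged substrates.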
An asterisk follows results filed as active; [ ] = remark or other dose. Unless noted, calls come from the whole dose curve; as a rule, active = well fitted curve in the direction sought with a large enough effect; inconclusive = small, poorly fitted or top-dose-only effect, or another doubt; inactive = no such curve, though single readings can be large; an effect the other way counts as inactive or inconclusive. Unless noted, % is set by controls: 0 for no effect and ±100 for the full control effect.

For Cc1nc2ccccc2c(=O)n1/N=C/c1ccc2ccccc2c1O the results were rTrxR1 inhibitor 16%, Giardia killer 23, Coupling enz -32*, PI4K2A inh 3, GALK inh -4% and TrxR1 substrate -3%.
`Cc1nc2cc3nc(C(F)(F)F)[nH]c3cc2[nH]1` gave rTrxR1 inhibitor -11%, Giardia killer 3, Coupling enz -36*, PI4K2A inh -4, GALK inh 2% and TrxR1 substrate 9%.
`COc1ccccc1NC(=O)COc1cccnc1[N+](=O)[O-]` gave rTrxR1 inhibitor 12%, Giardia killer inconclusive, PI4K2A inh 3 and TrxR1 substrate 0%.
O=C(C[N+]12CCCc3cccc(c31)CCC2)c1ccc(Cl)c2ccccc12 was read as rTrxR1 inhibitor -5% and TrxR1 substrate -8%.
`O=C(CSc1nnc(-c2cnccn2)n1Cc1ccco1)c1ccc(Cl)cc1` gave rTrxR1 inhibitor 13µM*, Giardia killer 6, Coupling enz -2, PI4K2A inh -17, GALK inh -1% and TrxR1 substrate 6%.
`Cc1ccc(S(=O)(=O)Nc2cccc3ncccc23)s1` gave rTrxR1 inhibitor 0%, Giardia killer -1, Coupling enz -40*, PI4K2A inh -11, GALK inh 0% and TrxR1 substrate 2%.
COc1ccc(OC)c2c(C)cc(NCCN3CCOCC3)nc12 was read as rTrxR1 inhibitor 15%, Giardia killer 23, Coupling enz -30*, PI4K2A inh 1, GALK inh 9% and TrxR1 substrate 22%.
For COc1ccc(CNC(=O)COC(=O)/C=C/c2ccco2)cc1 the results were rTrxR1 inhibitor 28µM*, Giardia killer -4, Coupling enz -1, PI4K2A inh -1, GALK inh 11% and TrxR1 substrate -4%.
COc1ccc(CN2CC[C@H]3C=CC[C@@H](C(=O)Nc4ccccc4)[C@H]3C2=O)cc1OC was read as rTrxR1 inhibitor 3% and TrxR1 substrate 0%.
For Cc1ccc(-n2c(SCC(=O)Nc3ccc(S(=O)(=O)Nc4cc(C)nc(C)n4)cc3)nnc2-c2cccs2)cc1 the results were PI4K2A inh -5.
For COc1cc(/C=N/n2cnnc2)ccc1OS(=O)(=O)c1ccccc1[N+](=O)[O-] the results were rTrxR1 inhibitor inconclusive, Giardia killer -21, Coupling enz -1, PI4K2A inh -1, GALK inh 0% and TrxR1 substrate -4%.
Screening Cc1cc(C)c(/C=C/c2onc(C)c2S(=O)(=O)N2CCC(C(=O)N3CCN(c4ccccc4)CC3)CC2)c(C)c1 returned rTrxR1 inhibitor 17%[57.1 µM], PI4K2A inh 1 and TrxR1 substrate -1%[57.1 µM].
CN(C)c1ccc(/C=C/c2cc[n+](C)c3ccc4ccccc4c23)cc1 was read as rTrxR1 inhibitor 15% and TrxR1 substrate -7%.
For CS(=O)(=O)c1nc(-c2ccc(F)cc2)cc(C(F)(F)F)n1 the results were rTrxR1 inhibitor 18µM*, Giardia killer -14, Coupling enz 0, PI4K2A inh 6, GALK inh -4% and TrxR1 substrate 18%.
Screening CC(=NCc1cccnc1)C1=C(O)c2ccccc2C1=O returned rTrxR1 inhibitor -9%, Giardia killer 3, Coupling enz 4, PI4K2A inh -54*, GALK inh 0% and TrxR1 substrate -10%.
For COC(=O)c1cc(OC)c(OC)cc1NC(=S)NC(=O)c1ccco1 the results were rTrxR1 inhibitor 14µM*, Giardia killer -1, Coupling enz 0, PI4K2A inh 4, GALK inh -3% and TrxR1 substrate -2%.
`CC(C)(C)n1ncc2c(=O)n(Cc3ccc(Cl)c(OC(F)(F)F)c3)cnc21` gave rTrxR1 inhibitor 11%[57.1 µM] and TrxR1 substrate -4%.
